Screening data as filed in PubChem BioAssay.
Sampled rows, rich in hits. Any-hit rate of the full collection: about 2.6%.
PfM18AAP inh: PfM18AAP enzyme inhibition | 1.2% of 290,000 active | recombinant PfM18AAP, H-Glu-NHMec fluorogenic cleavage | inhibition, % at 7.35 µM;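 active = inhibition above the campaign mean inhibition over all tested compounds plus 3 SD, cut at about 28% in these data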;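 also: 0% = plate median of test compound wells and 100% = 2 mM ZnCl2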
Rce1 inh: blocks yeast Ras-converting enzyme. calls only. Q03530. 0.27% of 290,000 active. yeast membranes, quenched prenylated peptide cleavage fluorescence;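 active = fall in fluorescence gain of 50% or more versus controls, with final raw signal at or below 3038400; inconclusive = same 50% fall but final raw signal above 3038400; inactive = fall in fluorescence gain under 50%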;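 also: plate controls were neutral control wells for no effect and wells lacking membranes for full effect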
Target sequence (Q03530 whole entry, looked up): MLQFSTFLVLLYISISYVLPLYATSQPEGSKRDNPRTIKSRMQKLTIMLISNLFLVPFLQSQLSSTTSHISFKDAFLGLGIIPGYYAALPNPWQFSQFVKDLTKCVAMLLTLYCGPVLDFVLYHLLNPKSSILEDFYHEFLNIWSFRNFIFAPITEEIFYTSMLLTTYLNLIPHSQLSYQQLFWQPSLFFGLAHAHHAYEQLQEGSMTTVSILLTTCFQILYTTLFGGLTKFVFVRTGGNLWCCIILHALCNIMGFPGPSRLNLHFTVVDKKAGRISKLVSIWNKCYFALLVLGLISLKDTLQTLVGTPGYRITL
Platelet DG rel: modulates dense granule release in human platelets | human platelet-rich plasma, SFLLRN dense granule ATP release, luminescence | inhibition, %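 (compounds screened at 7.5 µM in platelet-rich plasma)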 | 0.22% of 300,000 active;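 active = mean replicate score, as percent of positive control, at or above 50; inconclusive = mean below 50 but at least one replicate at or above 50; inactive = mean and every replicate below 50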
Exocytosis inh: blocks lytic granule exocytosis. 0.66% of 360,000 active. AID 651702. inhibition, % at 10 µM. TALL-104 LAMP-1 surface exposure, flow cytometry; cells stimulated with thapsigargin and PMA;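 active = inhibition above about 55%, limit read from the data; inconclusive = no clear call, values can overlap the other calls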
ABHD5-PLIN5 inh: inhibitors of human ABHD5-perilipin-5 interaction | Split G. princeps luciferase complementation, luminescence, 4 h | inhibition, % at 4 µM | AID 602281 | 0.78% of 360,000 active | Q00G26+Q8WTS1;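 active = inhibition above the mean inhibition across every tested compound plus 3 SD, cut at about 22% in these data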;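 also: 0% = DMSO only wells and the 100% control is not disclosed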
The depositor's hits bear a star; i = inactive; ? = inconclusive; · = no result given; + = active, no number.

SMILES	PfM18AAP inh	Rce1 inh	Platelet DG rel	Exocytosis inh	ABHD5-PLIN5 inh
COC(=O)c1ccc(NC(=S)NC2CC(C)(C)NC(C)(C)C2)cc1	-1	i	-22	15	7
CCc1cc(=O)oc2c3c(cc(OCC(=O)NCCCC(=O)O)c12)OC(C)(C)CC3	0	+	-1	-2	7
CCCCCn1c(=O)c(-c2nc3ccccc3[nH]2)c(O)c2ccccc21	0	+	-1	-3	-10
Cc1[nH]n(-c2ccccc2)c(=O)c1C(C[N+](=O)[O-])c1ccc(Cl)cc1 (configuration not stated)	28*	i	-7	3	-16
CC(=O)Nc1cccc(NC(=S)Nc2cccc3ccccc23)c1	12	i	0	3	-40
COc1ccccc1S(=O)(=O)Cc1ccc(C(=O)NCc2cccnc2)o1	2	i	-1	10	9
CCOC(=O)c1nc(C)c(C(C)=O)s1	·	i	-3	-1	8
COC(=O)c1ccc(CCc2cc(O)ccc2O)cc1	·	·	·	-3	42*
O=c1c2c(-c3ccco3)csc2nc(SCc2cn3cccnc3n2)n1-c1ccccc1	2	i	23	-1	48*
COc1ccc(C(C#N)=C2C=CC(=NO)C=C2)cc1	29*	i	1	5	-14
O=C(Nc1ccc(Nc2ccccc2)cc1)c1ccc(Cl)c([N+](=O)[O-])c1	6	i	0	99*	-7
CC1=C(C(=O)c2ccccc2)C(c2ccc(O)cc2)NC(=S)N1 (configuration not stated)	-7	i	4	0	2
CCOC(=O)C1=C(C)NC(=O)NC1	-11	i	60*	-9	0
Cc1sc(N)c(C#N)c1C	37*	i	-3	10	-18
Cc1ccccc1N=Cc1cccc(O)c1O	30*	i	4	6	-12
O=C1/C(=C\c2ccc(Br)cc2)SC(=S)N1NS(=O)(=O)c1ccccc1	4	i	-3	57*	-6
CCc1nc2c(OCCn3cccc3)cccn2c1N(C)C(=O)c1ccccc1F	·	·	·	1	4
Cc1ccc(C)c(Cn2nnc3c(=O)[nH]c(C(=O)NCC4CCCO4)nc32)c1 (configuration not stated)	0	i	-14	0	2
CCC(Sc1nc2cc3c(cc2c(=O)n1Cc1ccco1)OCO3)C(=O)Nc1cccc(OC)c1 (configuration not stated)	-8	i	4	-2	-4
CCOc1ccc(-c2csc(NC(=O)c3cccc(N4C(=O)CCC4=O)c3)n2)cc1	4	i	-6	-2	11
CCn1c(O)c(C=Nc2ccccc2)sc1=S	5	·	7	·	·
Cc1ccc(S(=O)(=O)NNC(=O)c2cnn(-c3ccccc3)c2C(F)(F)F)cc1	-3	i	-1	0	-2
O=C(CN1C(=O)COc2ccccc21)NCCCN1CCOCC1	-5	i	-28	1	3
O=C(CSc1cccc2cccnc12)N/N=C/c1cccc(O)c1	11	i	-3	1	-3
N#Cc1ccccc1NC(=O)CC1c2ccccc2Oc2ccccc21	-2	i	7	-6	-6
SMILES	PfM18AAP inh	Rce1 inh	Platelet DG rel	Exocytosis inh	ABHD5-PLIN5 inh
C#CCOCCOCCOCCNc1nc(N2CCN(C(=O)CCCCCCCCCCNC(=O)Cn3cc(C[C@@H](C)O)nn3)CC2)nc(N2CCN(C(=O)CCCCCCCCCCNC(=O)[C@H](CCCCN)n3cc(C[C@@H](C)CC)nn3)CC2)n1	·	·	·	10	43*
CC(C)C[C@H]1CN=C(Nc2ccccc2)N1CC1CCC(C(C)(C)C)CC1 (some centres not stated)	·	·	·	93*	10
Cc1ccc(O)c(N/C=C/C(=O)c2ccc(F)cc2)c1	28*	i	6	-2	-7
Cc1ccc(C)c(-n2cc[nH]c2=S)c1	30*	i	-2	-2	-5
O=C(Oc1ccc(Cl)cc1)c1ccc(COC(=O)c2cnccn2)cc1	-2	i	63*	0	8
COc1cc(CNC2CCCCC2OC)cc(OC)c1OC (configuration not stated)	-10	i	1	1	2
O=C(COC(=O)c1ccccc1Nc1ccccc1)Nc1ccccc1	1	i	-5	-2	1
CC1=C(C(=O)OCc2ccccc2)C(c2ccc([N+](=O)[O-])cc2)NC(=O)N1CCCC(=O)O (configuration not stated)	15	i	-1	62*	-2
CCOc1cc(C2C3=C(CC(C)(C)CC3=O)N(CCCOC)C3=C2C(=O)CC(C)(C)C3)ccc1O	31*	i	-3	-1	-6
CCN(CC)c1ccc(N=Nc2ncn[nH]2)cc1	30*	i	-3	3	6
COc1cc(OC)c([N+](=O)[O-])cc1/C=N/NC(=O)c1ccncc1	-3	i	11	-9	-2
COc1ccc(CNCc2ccncc2)c(OC)c1	-2	i	-5	-4	5
FC(F)(F)c1ccccc1Cc1c(-c2ccco2)nc2ccc(Br)cn12	·	·	·	11	34*
Cc1ccc(S(=O)(=O)SC/C=C/CSS(=O)(=O)c2ccc(C)cc2)cc1	·	·	·	78*	2
CN1CCN(S(=O)(=O)c2cccc(C(=O)N(C)C(c3ccccc3)c3ccccc3)c2)CC1	·	i	1	-5	1
Cc1cccc(C(=O)Nc2cccc(C(=O)N3CCOCC3)c2)c1	4	i	-6	-4	0
COc1ccc(-c2nc(=S)[nH][nH]2)cc1	-37	i	?	56*	-3
Cc1sc2ncnc(N3CCN(Cc4ccccc4)CC3)c2c1-c1ccccc1	-1	i	3	63*	2
O=C(CSc1nc2scc(-c3ccco3)c2c(=O)n1-c1ccccc1)N1CCOCC1	-2	i	-2	5	7
CN1CCCN(C(=O)c2cc(-c3ccc(Cl)c(Cl)c3Cl)nc3ccccc23)CC1	8	i	7	1	3
O=C(NCCO)Nc1ccc2nsnc2c1	-1	·	0	-4	-3
CN(C)c1ccc(N=Cc2nc(-c3ccccc3)oc2O)cc1	9	i	-16	-1	-2
O=c1c2ccccc2sn1-c1cc(S(=O)(=O)N2CCOCC2)ccc1N1CCOCC1	31*	i	-5	59*	97*
COc1ccccc1CNC(=O)c1c(N)n(CCCN2CCOCC2)c2nc3ccccc3nc12	5	i	-16	72*	12
C#CCOCCOCCOCCNc1nc(N2CCN(C(=O)CCCCCCCCCCNC(=O)[C@H](CCCCN)n3cc(CCO)nn3)CC2)nc(N2CCN(C(=O)CCCCCCCCCCNC(=O)[C@H](CCCN=C(N)N)n3cc(C[C@@H](C)CC)nn3)CC2)n1	·	·	·	-5	50*
O=C(O)C(Cc1ccccc1)N1C(=O)/C(=C/C=C/c2ccco2)SC1=S (configuration not stated)	13	i	4	-1	0
N=c1n(CC(=O)c2ccc([N+](=O)[O-])cc2)c2ccccc2n1Cc1ccc(Cl)cc1	1	i	1	4	-1
CCOc1ccc(OCc2ccc(C(=O)NCc3cccnc3)o2)cc1	3	i	70*	-3	4
